# Reference: ChEMBL document CHEMBL4513154, “CO-ADD screening of Jain University (India) compounds”
# Potency and affinity values are given separately.
# Tested on: Klebsiella pneumoniae
# Settings: Concentration 32 ug.mL-1; ASSAY_TEST Inhibition of Bacterial Growth; detection method Absorption (OD600); MEDIA CAMHB; plate type 384well; NBS; CORNING #3640; time 18 hr
row,SMILES,Inhibition
1,N#Cc1ccc(Cn2c(-c3cscn3)nc3c(Cl)cccc32)cc1,-10.25%
2,Nc1nc(Nc2ccc(Cl)cc2)sc1-c1nc2ccccc2c(=O)n1-c1ccccc1,6.62%
3,Clc1cccc2c1nc(-c1cscn1)n2Cc1ccccc1,10.03%
4,N=C(Nc1ccccc1Cl)c1cscn1,17.83%
5,Cn1c(-c2cscn2)nc2cc(Cl)ccc21,8.32%
6,CCc1ccc(Nc2nc(N)c(-c3nc4ccccc4c(=O)n3-c3ccc(CC)cc3)s2)cc1,12.46%
7,CCc1ccc(Nc2nc(N)c(-c3nc4ccccc4c(=O)n3-c3ccccc3)s2)cc1,10.03%
8,N#Cc1ccccc1-c1ccc(Cn2c(-c3cscn3)nc3cc(Cl)ccc32)cc1,8%
9,CCc1ccc(-n2c(-c3sc(Nc4ccccc4)nc3N)nc3ccccc3c2=O)cc1,-7.9%
10,N#Cc1ccccc1-c1ccc(Cn2c(-c3cscn3)nc3c(Cl)cccc32)cc1,-3.22%
11,Cn1c(-c2cscn2)nc2c(Cl)cccc21,-3.44%
12,N#Cc1ccccc1-c1ccc(Cn2c(-c3cscn3)nc3ccc(Cl)cc32)cc1,6.08%
13,O=[N+]([O-])c1ccc(Cn2c(-c3cscn3)nc3ccccc32)cc1,13.21%
14,Clc1ccc2c(c1)nc(-c1cscn1)n2Cc1ccccc1,12.29%
15,CC(C)c1ccc(Cn2c(-c3cscn3)nc3c(Cl)cccc32)cc1,2.02%
16,Clc1ccc2nc(-c3cscn3)n(Cc3ccccc3)c2c1,10.47%
17,Clc1cccc2[nH]c(-c3cscn3)nc12,5.98%
